From PubChem
Pf growth 48h: P. falciparum growth inhibition at 48 hours (one generation); P. falciparum luciferase growth in erythrocytes, 48 h; Potency, µM (top dose mostly 28.7 µM), for inactives: top-dose activity change, negative = inhibition, hits mostly inhibitors; 310,000 compounds, 5.9% hits; AID 504832; further: on the % scale 0 is the no-effect control and ±100 the full control effect
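Parasite viability was followed by luminescence of a genomically integrated firefly luciferase. Cultures held 0.1% parasitemia at 2% hematocrit (final), incubated under 5% CO2 at 37 C.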
Sm TGR block: blocks Schistosoma mansoni thioredoxin glutathione reductase; Q962Y6; 360,000 compounds, 3% hits; purified TGR, DTNB reduction, TNB absorbance 405 nm; Potency, µM (doses to about 114 µM), for inactives: at the highest dose activity change, negative = inhibition, actives largely listed as inhibitors; further: on the % scale 0 is the no-effect control and ±100 the full control effect; nearly all actives have a fitted effect of over 60% in size
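Kinetic colorimetric format: TGR-catalysed, NADPH-driven DTNB reduction monitored via TNB absorbance. Enzyme dispensed at 20 nM; compound exposure 15 min at room temperature before reaction start.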
SARS PLP yeast: inhibitors of SARS-CoV papain-like protease in yeast; S. cerevisiae expressing SARS-CoV PLpro, growth rescue; Potency, µM (highest dose often 32.9 µM), without a hit: at the highest dose activity, positive = growth rescue, usual class: activators; 330,000 compounds, 0.19% hits; AID 485353; calls by dose curve; further: 0% is about no effect; nearly all actives have a fitted effect of over 55% in size
Pf growth 96h: P. falciparum growth inhibition at 96 hours; P. falciparum luciferase reporter growth, 96 h; Potency, µM (doses to about 28.7 µM), for inactives: at the top dose activity change, negative = inhibition, hits mostly inhibitors; 320,000 compounds, 6.9% hits; AID 504834; further: on the % scale 0 is the no-effect control and ±100 the full control effect
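Two-generation exposure (96 h) targets delayed-death phenotype. Reporter parasites carrying integrated firefly luciferase, in red cells at 2% hematocrit and 0.05% parasitemia final, kept at 37 C, 5% CO2; luminescence loss indicates inhibition.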
The depositor's hits bear a star; ? = inconclusive; . = no result given; [ ] = dose if it differs, or a comment. Shown are actives, neighbours in structure and some others; about 12% of the full set was active somewhere. Unless noted, the call rests on the fitted dose curve; in most records, active means well fitted curve in the direction sought with a large enough effect; inconclusive means small, poorly fitted or top-dose-only effect, or another doubt; inactive means no such curve, though single readings can be large; an effect the other way counts as inactive or inconclusive. Potency means the concentration at half of the fitted maximal effect.

SMILES	Pf growth 48h	Sm TGR block	SARS PLP yeast	Pf growth 96h
CCCOc1ccc(N2C(=O)CC(NCCc3ccc(S(N)(=O)=O)cc3)C2=O)cc1 (stereo not drawn)	.	45µM*	-28%	?
CC(C)NC(=O)C1CCN(c2ccc(S(=O)(=O)N3CCOCC3)cc2Cl)CC1	-21%	29%	-1%	?
Cc1ccc(/C=C/C(=O)OCC(=O)NC(=O)NCc2ccco2)cc1	-17%	-2%	-6%	4%
CC1CCCCN1C(=O)CSc1nc2cc3c(cc2c(=O)n1Cc1ccc2c(c1)OCO2)OCO3 (stereo not drawn)	?	-2%	-2%	4.1µM*
COc1ccc2c(c1)C(C)=CC(C)(C)N2C(=O)C(C)N1C(=O)c2ccccc2C1=O (stereo not drawn)	-10%	-4%	-33%	.
CC(C)(C)c1ccc(C(=O)N/C(=C\c2cccs2)C(=O)NCc2ccco2)cc1	?	-33%	-6%	8.3µM*
Cn1c(=O)c([N+](=O)[O-])c(-n2ccnc2)c2ccccc21	?	35µM*	-1%	54%
COc1cccc(-n2c(SCC(=O)Nc3cc(C)ccc3C)nc3c(oc4ccccc43)c2=O)c1	.	-1%	.	.
Cc1c(CNC2CCCCC2)c(C(=O)O)c(C)n1Cc1c(F)cccc1Cl	.	-10%	.	.
COc1ccc2cc3cc(C(=O)Nc4cc(OC)c(OC)c(OC)c4)oc3nc2c1	.	8%	1%	?
COc1ccc(C(=O)N/N=C/C(Br)=C/c2ccccc2)cc1	?	-8%	-37%	-20%
COc1ccc(S(=O)(=O)N(CC(=O)NCc2ccco2)c2ccc(C)cc2)cc1OC	-2%	?	15%	-2%
Cc1ccc[n+](CC(=O)Nc2cc(C(F)(F)F)ccc2Cl)c1	?	-16%	5%	?
O=C(Nc1cccc(C(=O)N2CCOCC2)c1)c1cccnc1	0%	7%	0%	.
CN(C)CCN1C(=O)c2oc3ccc(Cl)cc3c(=O)c2C1c1cccc(Br)c1 (stereo not drawn)	1.9µM*	-32%	-5%	426%
CCCn1c(-c2cc(OC)c(OC)c(OC)c2)nc2c1c(=O)[nH]c(=O)n2Cc1ccccc1	9.3µM*	-2%	1%	?
Cc1cc(C)cc(NC(=O)CSc2nc(=O)n(CCCN3CCOCC3)c3c2CCCC3)c1	0%	5%	4%	?
COc1ccc(NS(=O)(=O)c2cc(NC(=O)c3sccc3C)ccc2N2CCOCC2)cc1	10µM*	11%	1%	?
O=C1CC(c2ccco2)Cc2nc(N3CCc4ccccc4C3)ncc21 (stereo not drawn)	-20%	32µM*	-11%	27%
CCc1c(C)sc2c1CCN(C(=O)Nc1ccc(F)c(Cl)c1)C2c1ccc(F)cc1 (stereo not drawn)	.	-2%	.	.
CCCCn1c(N)c(N(Cc2ccccc2OC)C(=O)CN2C(=O)NC3(CCCC3)C2=O)c(=O)[nH]c1=O	26%	56µM*	-2%	35%
Cc1c(C(=O)O)c(-c2ccccc2)nn1-c1ccccc1	1%	13%	2%	2.9µM*
CN1CCN(C(CNC(=O)C(=O)Nc2ccccc2C#N)c2ccc3c(c2)OCO3)CC1 (stereo not drawn)	.	11%	.	.
CCN(Cc1nc2cc(Cl)ccc2c(=O)[nH]1)C(=O)C1CC(=O)N(c2cccc3ccccc23)C1 (stereo not drawn)	10µM*	3%	2%	?
COc1ccccc1N1CCN(C(=O)c2ccccc2Oc2ccccc2)CC1	13µM*	5%	12%	?
SMILES	Pf growth 48h	Sm TGR block	SARS PLP yeast	Pf growth 96h
Cn1c(Br)nc2c1c(=O)n(CC(O)COc1ccccc1)c(=O)n2C (stereo not drawn)	-5%	50µM*	0%	289%
CC(C)(CCl)C(=O)Nc1ccc(OC(F)(F)F)cc1	0%	39%	-1%	1%
Cc1cccc(CSCCNC(=O)C2CCN(S(=O)(=O)Cc3ccccc3)CC2)c1	.	5%	.	.
Cc1ccc(NC(=O)c2cc3c(=O)n(Cc4cccnc4)ccc3nc2C)cc1F	.	-2%	.	.
Cc1ccc2nc(Cl)c(/C=N/NC(=O)[C@H]3C[C@@H]3c3ccccc3)cc2c1	?	3%	-17%	2.1µM*
CCCCCc1ccc(CC(=O)O)cc1	10%	5%	-24%	9.3µM*
COc1cc(NC(=O)c2c(F)cccc2F)nc(OC)n1	94%	2%	2%	?
CN1CCN(C(c2ccccn2)c2cc(Cl)c3cccnc3c2O)CC1 (stereo not drawn)	4.7µM*	1.3µM*	-24%	?
CC(=O)c1ccc(NC(=S)Nc2ccc(Br)c(Cl)c2)cc1	-1%	22µM*	-2%	-1%
CCOc1ccc(S(=O)(=O)N2CCCC(C(=O)NCc3ccco3)C2)cc1 (stereo not drawn)	-6%	-12%	2%	6%
COc1cc(S(=O)(=O)n2nnc3ccccc32)c(OC)cc1Cl	0%	0%	4%	9.3µM*
Cc1cn2c(=O)cc(COC(=O)c3cccc(NC(=O)c4ccc(C(C)(C)C)cc4)c3)nc2s1	.	9%	.	.
CCOC(=O)c1sc(NC(=O)CSCc2c(C)noc2C)nc1C	10µM*	-8%	2%	?
Cc1ccc(S[C@@H](CCN2CC[C@H](C)CCC2=O)c2ccccc2)cc1	?	0%	-17%	9.3µM*
Cc1cc(OCC(=O)NNC(=S)NCC2CCCO2)cc(C)c1Cl (stereo not drawn)	6%	1%	-8%	-24%
CC(C)(C)n1nnnc1C(c1ccc(Cl)cc1)N1CCCc2ccccc21 (stereo not drawn)	2.3µM*	-25%	0%	33%
N#Cc1cccc(NC(=O)CNc2cccc(S(=O)(=O)N3CCCCC3)c2)c1	15µM*	-2%	8%	?
Cc1ccc(S(=O)(=O)NNC(=O)c2ccncc2)cc1[N+](=O)[O-]	-5%	-32%	-3%	1.9µM*
COc1cccc(C2C3=C(N=c4s/c(=C\c5ccc(OCC(=O)O)cc5)c(=O)n42)c2ccccc2CC3)c1 (stereo not drawn)	?	?	0%	?
CCc1nnc(SCC(=O)Nc2ccc3ccccc3c2)n1N	.	.	0%	.
O=C(CN1CCN(C(=O)c2ccco2)CC1)Nc1cc(Cl)ccc1Cl	1µM*	-17%	2%	35%
CCOC(=O)c1ccc(NC(=O)Cn2nnc(-c3ccccc3F)n2)cc1	-16%	-22%	9%	13%
CCC(c1nnnn1C(C)(C)C)N1CCN(c2cc(Cl)ccc2C)CC1 (stereo not drawn)	?	5%	-5%	0.15µM*
COc1ccc(-c2cc(C#N)nc(NN)n2)cc1	?	-3%	-2%	2.9µM*
CC(Oc1ccc(F)cc1)C(=O)Nc1ccc(N2CCOCC2)cc1N1CCOCC1 (stereo not drawn)	?	-2%	-9%	?
COc1ccc(F)cc1S(=O)(=O)NCCc1csc2nc(-c3cccc(C)c3)nn12	.	11%	.	.
CN(C)CCNc1oc(COc2ccc(-c3ccccc3)cc2)nc1C#N	?	45µM*	-10%	.
